Shown are actives, neighbours in structure and some others; about 8.9% of the full set was active somewhere.
ALOX12 inhib = inhibitors of human 12-lipoxygenase (ALOX12). 0.12% of 150,000 active. purified 12-hLO, xylenol orange hydroperoxide absorbance. P18054. Potency, µM (series often up to 57.1 µM), for inactives: at the highest dose activity change, negative = inhibition, hits mostly inhibitors. AID 1452; note: potency is the fitted concentration of half-maximal effect; nearly all actives have a fitted effect of over 55% in size
Target sequence (P18054 whole entry, looked up): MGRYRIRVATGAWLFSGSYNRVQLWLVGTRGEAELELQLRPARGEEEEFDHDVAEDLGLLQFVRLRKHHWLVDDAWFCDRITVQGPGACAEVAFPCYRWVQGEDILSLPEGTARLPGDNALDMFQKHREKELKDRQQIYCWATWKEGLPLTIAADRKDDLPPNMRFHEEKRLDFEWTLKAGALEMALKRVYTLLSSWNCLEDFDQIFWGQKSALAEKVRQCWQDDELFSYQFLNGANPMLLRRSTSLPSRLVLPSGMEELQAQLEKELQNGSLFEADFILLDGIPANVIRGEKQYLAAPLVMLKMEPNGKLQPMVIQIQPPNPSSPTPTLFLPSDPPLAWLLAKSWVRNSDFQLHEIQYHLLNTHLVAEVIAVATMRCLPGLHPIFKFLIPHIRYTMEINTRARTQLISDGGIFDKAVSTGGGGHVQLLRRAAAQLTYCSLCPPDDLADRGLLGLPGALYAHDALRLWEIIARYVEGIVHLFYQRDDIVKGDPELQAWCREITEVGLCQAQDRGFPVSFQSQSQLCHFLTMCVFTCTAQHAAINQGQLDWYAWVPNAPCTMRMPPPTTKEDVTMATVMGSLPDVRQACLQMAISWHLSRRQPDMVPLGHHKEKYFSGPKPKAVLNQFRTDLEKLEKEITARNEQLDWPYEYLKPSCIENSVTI
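Purified human 12hLO (150 nM final) was preincubated with compounds for 15 min at room temperature in 25 mM Hepes pH 7.0, 0.01% Triton X-100, then reacted with 40 uM arachidonic acid for 30 min. Hydroperoxide was detected with ferrous iron/xylenol orange.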
HPGD block = HPGD (human) dehydrogenase inhibition; purified HPGD, NADH fluorescence kinetic, PGE2 substrate; Potency, µM, inactives show at the highest dose activity change, negative = inhibition, most hits filed as inhibitors; 4.3% of 150,000 active; AID 894; active = well fitted inhibition curve with a large enough effect, not every such curve was filed as active; inconclusive = small, poorly fitted or top-dose-only effect, or another doubt; inactive = no such curve, though single readings can be large or run the other way; note: potency is the fitted concentration of half-maximal effect
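NADH formation kinetics: reaction with 30 uM PGE2 and 1 mM NAD+ (final), 20 nM enzyme, Tris-HCl pH 8 with Tween 20, after 15 min compound preincubation at room temperature. Fluorescence change, last versus first of five reads.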
IMPase Li cell = IMPase inhibition in cells with lithium potentiation. CHO-M1 cells, IP1 TR-FRET (IP-One), carbachol + lithium. Potency, µM (series often up to 59.4 µM), for the others: at the top dose activity, negative = IMPase inhibition, hits mostly inhibitors. 0.35% of 210,000 active;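 note: IP1 builds up when IMPase is blocked and the TR-FRET signal falls; potency is the fitted concentration of half-maximal effect; plate controls were basal vehicle for no effect and high inhibitor control for full effect; nearly all actives have a fitted effect of over 50% in size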
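IP1 accumulation measured by competitive TR-FRET in lysed CHO-M1 cells after 30 min compound exposure at 37C, with a small lithium addition to potentiate weak responses. Hill-equation AC50 from ratio and donor-channel data.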
IMPase inh = membrane-permeable compound that blocks inositol monophosphatase. 120,000 tested, under 10 active. CHO-M1 cells, IP1 accumulation, HTRF TR-FRET ratio. AID 901. inhibition (IP1 accumulation), % at 46.1 µM; active = well fitted curve in the direction sought with a large enough effect in the signal ratio, not every such curve was filed as active; inconclusive = small, poorly fitted or top-dose-only effect, or a change in a side signal; inactive = no such curve, though single readings can be large or run the other way; the % refers to the signal ratio;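 note: cells stimulated with carbachol in lithium chloride buffer; plate controls were DMSO basal wells for no effect and reference inhibitor wells for full effect; higher means more IMPase inhibition seen as more IP1 and lower FRET ratio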
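In this qHTS, compounds (final up to 46 uM) act on CHO-M1 cells that are then activated through the M1 receptor with carbachol, in pH 7.4 buffer containing 50 mM LiCl, for 30 min. IP1 accumulation is quantified by the IP-One immunoassay.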
ALDH1A1 inh = ALDH1A1 (human) enzyme inhibition; Purified ALDH1A1, NADH fluorescence, propionaldehyde substrate; Potency, µM (highest dose often 75.3 µM), without a hit: at the top dose activity, negative = inhibition, actives largely listed as inhibitors; 7.3% of 220,000 active; AID 1030; active = well fitted inhibition curve with a large enough effect, not every such curve was filed as active; inconclusive = small, poorly fitted or top-dose-only effect, or another doubt; inactive = no such curve, though single readings can be large or run the other way;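 note: potency is the fitted concentration of half-maximal effect; plate controls were no enzyme wells and a reference inhibitor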
NPSR antag = neuropeptide S receptor (human) antagonism, cAMP. AID 1461. CHO-NPSR cells, cAMP TR-FRET, antagonist mode. 1% of 220,000 active. Potency, µM (top dose mostly 38.3 µM), inactives show top-dose activity change, negative = inhibition, usual class: inhibitors. Q6W5P4; note: potency is the fitted concentration of half-maximal effect; nearly all actives have a fitted effect of over 50% in size
Active calls of the source: *; u = inconclusive; x = no result given; [ ] = dose if it differs, or a comment. Unless noted, calls come from the whole dose curve; as a rule, active = well fitted curve in the direction sought with a large enough effect; inconclusive = small, poorly fitted or top-dose-only effect, or another doubt; inactive = no such curve, though single readings can be large; an effect the other way counts as inactive or inconclusive. Unless noted, % is set by controls: 0 for no effect and ±100 for the full control effect.

SMILES	ALOX12 inhib	HPGD block	IMPase Li cell	IMPase inh	ALDH1A1 inh	NPSR antag
CCOC(=O)c1c(CC(C)C)csc1/N=C/C1C(=O)CCCC1=O	x	x	-4.5%	x	11.2µM*	-15.2%
Oc1ccc(Cn2ccnc2)c2cccnc12	x	x	1.7%	x	5.5%	-25.7%
O=C(OCC(=O)N1CCN(S(=O)(=O)c2ccc(Cl)cc2)CC1)c1ccc([N+](=O)[O-])o1	x	x	6.2%	x	25.1µM*	-2.1%
Cc1cc(C(F)(F)F)nc(CCNCc2c(C(=O)N3CCCC3)nc3ccccn23)n1	x	x	17.4%	x	-2.1%	-5.8%
Cc1ccc(OCC(=O)N(C)CC(=O)Nc2ccc(F)cc2)c([N+](=O)[O-])n1	-0.5%	-6.6%	-1.0%	x	18.5%	8.8%
COC(=O)C1=C(C)Nc2nnnn2C1c1ccco1 (configuration not stated)	-3.0%	u	-5.1%[38.3 µM]	-7.1	10µM*	-0.6%[46.1 µM]
COc1ccc(NC(=O)N(CCC(C)C)C(C)c2ccccn2)c(OC)c1 (configuration not stated)	-1.1%	-16.7%	37.9%[38.3 µM]	4.7	14.1µM*	-17.0%[46.1 µM]
CCC[C@@H]1C[C@@H](C(=O)N[C@H]([C@@H](C)O)[C@H]2O[C@H](SC)[C@H](O)[C@@H](O)C2O)N(C)C1 (some centres not stated)	-2.9%	-18.3%	1.6%	x	-8.2%	4.2%
CCN(Cc1ccccc1)c1ccc(/C=N/N2CCOCC2)cc1	3.2%	-15.9%	12.6%	x	2.24µM*	-4.2%
Nc1nonc1-n1nnc(C(=O)N/N=C/c2cccc(Cl)c2)c1CSc1ccccc1	x	x	x	x	x	-23.5%
Cc1ccccc1-n1nnnc1SCC(=O)N(C)C1CCS(=O)(=O)C1 (configuration not stated)	x	x	-1.9%	x	11.2µM*	7.3%
CC1CN(Cc2csc(-c3ccc(Cl)cc3)n2)CC(C)O1 (configuration not stated)	x	x	8.6%	x	15.8µM*	-25.8%
CCn1c(C)nc2cc(C(=O)NNC(=S)Nc3ccc(F)cc3)ccc21	x	x	x	x	u	-6.2%
CCc1ccccc1NC(=O)CC1CS(=O)(=O)CC1CC(=O)Nc1ccccc1CC (configuration not stated)	-0.6%	-1.4%	2.7%	-1.1	11.2%	-11.6%[46.1 µM]
CCc1ccc2c(c1)/C(=C/C(=O)c1cccs1)C(=O)N2	u	-14.1%	0.5%[38.3 µM]	17.1	u	10µM*
CN(c1ccccc1)S(=O)(=O)c1cccc(NC(=O)CSc2ncn[nH]2)c1	-2.3%	-25.0%	13.8%	-1.9	3.7%	28.6%
CN(C)c1ccc(CN(C(=O)COc2ccc(F)cc2)C2CCS(=O)(=O)C2)cc1 (configuration not stated)	0.6%	-3.6%	0.0%[38.3 µM]	-1.3	u	-11.2%[46.1 µM]
CCCCn1ccnc1C(=O)c1ccc(S(=O)(=O)N2CCCC2)cc1	x	x	x	x	x	-14.5%
CCCCC(=O)Nc1c(C)cc(C)cc1Cl	4.2%	35.5µM*	40.9%[38.3 µM]	-3.6	-8.9%	0.9%[46.1 µM]
COc1ccc(CCN2C(=O)CC(NC34CC5CC(CC(C5)C3)C4)C2=O)cc1OC (configuration not stated)	x	x	6.0%	x	10µM*	-3.3%
O=C(CCc1c[nH]c2ccccc12)NC1CC1	1.8%	15.8µM*	19.5%[38.3 µM]	-3.2	5.3%	-2.8%[46.1 µM]
CC(C)(C)CC(C)(C)NC(=O)c1ccccc1	x	x	11.2%	x	12.6%	-11.1%
O=C(NC(=S)NCCSc1ccccc1)c1cccnc1	-2.9%	-13.7%	11.2%	x	14.1µM*	9.0%
Cc1cc(SCC(=O)N/N=C/c2ccc(O)c(O)c2O)c(C)cc1Br	u	10µM*	27.1%[38.3 µM]	2.0	4.47µM*	-3.5%[46.1 µM]
Clc1ccccc1OCc1nnc(-c2ccccc2Br)o1	-3.7%	20µM*	4.2%[38.3 µM]	4.6	u	-20.8%[46.1 µM]
SMILES	ALOX12 inhib	HPGD block	IMPase Li cell	IMPase inh	ALDH1A1 inh	NPSR antag
O=C(CCc1ccc(S(=O)(=O)N2CCOCC2)cc1)N/N=C/c1ccc(F)cc1F	x	x	10.9%	x	-9.3%	-7.6%
COc1cc(/C=C2\NC(=S)N(C)C2=O)ccc1O	x	x	18.2%	x	u	-29.5%
CSc1nc(N)nc(SCC(=O)C23CC4CC(CC(C4)C2)C3)c1C#N	-2.0%	-18.3%	11.9%	x	25.1µM*	u
O=C(c1cc2nc(C3CC3)cc(C(F)(F)F)n2n1)N1CCCC1	-5.3%	u	16.6%[38.3 µM]	-2.7	0.3%	-10.2%[46.1 µM]
Cc1cccc(Nc2nc(-c3ccc4c(c3)OCCO4)cs2)c1	-4.0%	-7.7%	25.9%[38.3 µM]	-2.2	20µM*	-4.6%[46.1 µM]
Cn1c(-c2ccc(-c3ccccc3)cc2)c[nH]c1=S	u	x	x	u	2.1%	-16.2%[46.1 µM]
COc1ccccc1CNc1nc(-c2cc(C)n(C)c2C)cs1	x	x	5.1%	x	u	-33.9%
CC(=O)c1cccc(NC(=S)NC(=O)c2ccccc2Cl)c1	-3.3%	20µM*	7.3%	x	u	2.9%
COc1ccccc1CN(Cc1cc2c(C)ccc(C)c2[nH]c1=O)Cc1nnnn1Cc1ccco1	-8.3%	-7.4%	33.1%[38.3 µM]	1.0	14.1µM*	u
O=c1c2[nH]c3ccccc3c2ncn1CCCn1ccnc1	7.2%	-20.4%	15.1%[38.3 µM]	-4.3	-15.4%	-4.9%[46.1 µM]
Cc1cccc(Cn2cnc3c(nnn3Cc3ccc(Cl)cc3)c2=O)c1	-12.5%	12.6µM*	3.4%[38.3 µM]	5.8	18.3%	-25.4%[46.1 µM]
O=C(NC(=S)NNC(=O)c1ccccc1F)c1cccnc1	x	x	x	x	7.08µM*	9.7%
COC(=O)c1cc(OC)c(OC)cc1NC(=S)Nc1cc(Cl)ccc1OC	-0.5%	x	x	-0.9	-1.4%	-21.8%[46.1 µM]
COc1ccc(C(=NNc2ccccc2C(=O)O)c2ccc(OC)cc2)cc1	-4.1%	-8.5%	12.6%	x	u	7.94µM*
O=C(c1cnn(C(=O)c2cccc(S(=O)(=O)N3CCOCC3)c2)c1)c1cc(Cl)cc(Cl)c1O	x	x	x	x	1.9%	26.8%
CCCc1nnc(NC(=O)c2ccc(N3C(=O)C4C5C=CC(C5)C4C3=O)cc2)s1 (configuration not stated)	4.7%	-18.4%	-1.9%[38.3 µM]	4.3	-5.5%	-12.9%[46.1 µM]
O=C(Cc1ccccc1)NC(=S)Nc1ccc2oc(-c3ccccc3F)nc2c1	-6.7%	-12.5%	8.3%[38.3 µM]	11.1	u	-6.1%[46.1 µM]

Source: PubChem
